“And” between values parts separate entries of the source, which are not always exact repeats. Equal values may be shown once. The source made the active and inactive calls.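 How the source made its calls, unless noted: active means compounds killing one labelled cell type while sparing the other, by normalised counts and ratio limits, not self-fluorescent; inactive means the rest.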
Tests used:
[1] = stimulators of insulin release from INS-1E, primary screen, cell-based, 5 mM glucose, NPC library (AID 1117329;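 active means compound raises insulin release from rat beta cells at 5 mM glucose, no numeric limit stated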); conditions: rat INS-1E insulin secretion, at 10 µM, stronger effect = higher value
[2] = growth inhibition of GSK3B-pretreated HCT116 cells – cell-based, CellTiter-Glo, 0.2 to 20 µM (AID 1117336;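 active means compounds lowering colon cancer cell viability after pretreatment blocking the GSK3B kinase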); conditions: HCT116 viability after GSK3B inhibitor, at 20 µM, stronger effect = higher value
[3] = inhibition of endothelial tube formation, primary screen, imaging, VEGF stimulated, CD31 staining, tube area, NPC library (AID 1117340;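 active means compound that reduces growth-factor-driven endothelial tube area in a mixed cell culture, no cutoff stated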); conditions: VEGF-stimulated ADSC/ECFC co-culture, at 10 µM, stronger effect = higher value
[4] = glucagon-like peptide 1 release enhancers, primary assay, NCI-H716 cell line, NPC library (AID 1117341;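 active means compound raises GLP1 secretion from the human gut endocrine cells, with no numeric limit stated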); conditions: NCI-H716 cells, at 10 µM, stronger effect = higher value
[5] = HCT116 colon cancer cell growth inhibition, primary screen, CellTiter-Glo luminescence, NPC library (AID 1117342;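 active means compounds that lower survival of HCT116 colon cancer cells in the luminescence readout, no numeric limit stated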); conditions: at 20 µM (top of the series)
[6] = CellTiter-Glo luminescent readout of SW480 viability loss, NPC library primary (AID 1117343;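 active means compounds that lower viability of the colon cancer cells in the luminescence readout, with no numeric limit stated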); conditions: CellTiter-Glo luminescence; at 20 µM (top of the series)
[7] = decreased DLD-1 cellular survival, CellTiter-Glo luminescent readout, NPC compound collection, primary HTS (AID 1117346;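 active means compounds that lower survival of DLD-1 colon cancer cells in the luminescence readout, no cutoff given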); conditions: DLD-1 viability, CellTiter-Glo luminescence; at 20 µM (top of the series)
[8] = target: 6-phosphogluconate dehydrogenase, decarboxylating (Homo sapiens) (UniProt P52209); test: 6PGD enzyme inhibitors, primary screen, biochemical, human, recombinant enzyme, NADPH absorbance (AID 1159550;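 active means at least 20% inhibition of 6-phosphogluconate dehydrogenase activity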); conditions: recombinant 6PGD, NADPH absorbance 341 nm; at 10 µM; stronger effect = higher value
[9] = differential killing of epithelial or mesenchymal cells, primary screen, imaging, PC-3E GFP, TEM4-18 mCherry, co-culture (AID 1345086); conditions: imaging cell counts, at 1 µM; for red/green cell ratio (normalised): actives lie on both sides, counts scaled to control wells, 1 = unselective;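 on all read-outs here: cells exposed to compound for 72 h before imaging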;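 on red/green cell ratio (normalised): normalised mesenchymal count divided by normalised epithelial count so high means epithelial killing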
[10] = measured here: epithelial PC-3E GFP cell survival
[11] = measured here: mesenchymal TEM4-18 mCherry cell survival

Chain of 6-phosphogluconate dehydrogenase, decarboxylating (Homo sapiens) (P52209 whole entry, looked up): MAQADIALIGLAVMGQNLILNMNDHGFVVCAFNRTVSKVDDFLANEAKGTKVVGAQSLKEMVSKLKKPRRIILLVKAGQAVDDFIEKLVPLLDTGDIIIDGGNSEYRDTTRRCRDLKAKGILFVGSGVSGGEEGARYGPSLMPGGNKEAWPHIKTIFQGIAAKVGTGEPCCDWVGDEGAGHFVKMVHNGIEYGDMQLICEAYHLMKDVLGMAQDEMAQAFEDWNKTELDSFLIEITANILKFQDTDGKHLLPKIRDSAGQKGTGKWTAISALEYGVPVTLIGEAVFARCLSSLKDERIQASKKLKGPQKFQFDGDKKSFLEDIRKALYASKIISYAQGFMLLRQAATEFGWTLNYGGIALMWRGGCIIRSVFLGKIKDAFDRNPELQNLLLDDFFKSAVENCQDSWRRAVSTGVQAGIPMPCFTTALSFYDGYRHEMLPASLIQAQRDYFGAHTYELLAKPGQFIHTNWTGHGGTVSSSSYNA

SMILES	insulin secretion stimulation [1]	viability decrease [2]	tube area decrease [3]	GLP1 secretion stimulation [4]	inhibition of viability [5]	viability decrease (inhibition) [6]	viability decrease (inhibition) [7]	inhibition [8]	red/green cell ratio (normalised) [9]	normalised cell number [9, 10]	normalised cell number [9, 11]
CC(N)CCCC(C)(C)O (centres undefined)	0.6% (inactive)	-36.1% (inactive)	-13.2% (inactive)	-1.9% (inactive)	-2.33% (inactive)	13% (inactive)	-0.1% (inactive)	-2.18% (inactive)	0.95 (inactive)	0.99	0.93
CC(=O)Oc1cccc(O)c1	2.6% (inactive)	0.4% (inactive)	20.9% (inactive)	1.4% (inactive)	3.03% (inactive)	29.4% (inactive)	-7.4% (inactive)	8.3% (inactive)	1.21 (inactive)	1.1	1.33
NS(=O)(=O)c1cc2c(cc1Cl)NC(CSCc1ccccc1)=NS2(=O)=O	0% (inactive)	-14.2% (inactive)	5% (inactive)	0.4% (inactive)	-3.3% (inactive)	0.9% (inactive)	-17.1% (inactive)	-3.14% (inactive)	1.25 (inactive)	1.02	1.28
CCOC(N)=O	0.8% (inactive)	-12.6% (inactive)	14.2% (inactive)	-2.3% (inactive)	3.77% (inactive)	5.1% (inactive)	-11.6% (inactive)	-22.6% (inactive)	1.16 (inactive)	0.95	1.1
Cc1c(NC(=O)c2cccnc2)c(=O)n(-c2ccccc2)n1C	-1% (inactive)	-14.1% (inactive)	7.1% (inactive)	-0.1% (inactive)	-4.77% (inactive)	18.1% (inactive)	-19.7% (inactive)	-15.8% (inactive)	1.04 (inactive)	1.05	1.09
Cc1c(N(C)C)c(=O)n(-c2ccccc2)n1C	0.4% (inactive)	-152% (inactive)	8.4% (inactive)	-1.9% (inactive)	-13.5% (inactive)	-4.8% (inactive)	-6.4% (inactive)	13.9% (inactive)	0.85 (inactive)	1.18	1
CCN(CC)CCNC(=O)c1cc(S(C)(=O)=O)ccc1OC	0.1% (inactive)	-23.6% (inactive)	12% (inactive)	0.7% (inactive)	1.13% (inactive)	10.9% (inactive)	-4.3% (inactive)	-8.37% (inactive)	1.26 (inactive)	0.93	1.16
CC(=O)Nc1cccc(O)c1	1.1% (inactive)	-1.55% (inactive)	-19.6% (inactive)	-0.3% (inactive)	-14.5% (inactive)	32.8% (inactive)	4.35% (inactive)	11.9% (inactive)	0.95 (inactive)	0.83	0.79
CCN(CC)CCOC(=O)C(c1ccccc1)c1ccccc1	13.6% (inactive)	-6.6% (inactive)	17.8% (inactive)	0.6% (inactive)	8.4% (inactive)	-5.9% (inactive)	5.6% (inactive)	-7.73% (inactive)	1.2 (inactive)	1.02	1.22
O=c1cc[nH]c(=S)[nH]1	-0.7% (inactive)	-5.7% (inactive)	11.6% (inactive)	-6.9% (inactive)	1.83% (inactive)	-9.6% (inactive)	-8.5% (inactive)	13.5% (inactive)	0.81 (inactive)	1.32	1.07
CCN(CC)CCNC(=O)COc1ccc(OC)cc1	1.8% (inactive)	-5.3% (inactive)	-8.1% (inactive)	2.1% (inactive)	-18.7% (inactive)	22.1% (inactive)	-6.15% (inactive)	-14.6% (inactive)	1.07 (inactive)	1.11	1.18
Cc1cc(-c2ccccc2)nnc1NCCN1CCOCC1	-1.9% (inactive)	-42.6% (inactive)	6.8% (inactive)	0.4% (inactive)	6.4% (inactive)	12.4% (inactive)	-6.5% (inactive)	3.56% (inactive)	1.08 (inactive)	1.01	1.08
CCCCCCOc1ccccc1C(N)=O	-0.6% (inactive)	-31.8% (inactive)	-2.6% (inactive)	-2.8% (inactive)	19.5% (inactive)	36.2% (inactive)	11.6% (inactive)	-1.25% (inactive)	1 (inactive)	0.94	0.94
CC(=O)OCC1=C(C(=O)O)N2C(=O)[C@@H](NC(=O)CSc3ccncc3)[C@H]2SC1	0.9% (inactive)	14.8% (inactive)	-9.7% (inactive)	-1.1% (inactive)	5.07% (inactive)	13.8% (inactive)	-15.1% (inactive)	3.03% (inactive)	1.23 (inactive)	1	1.24
OC(CCN1CCCCC1)(c1ccccc1)c1ccccc1	60.4% (active)	12.2% (inactive)	1.5% (inactive)	3.3% (inactive)	23.9% (inactive)	27% (inactive)	2.1% (inactive)	12.5% (inactive)	0.87 (inactive)	1.06	0.92
Cc1cc(=O)n(-c2ccccc2)n1C	-0.2% (inactive)	-26.3% (inactive)	-3.4% (inactive)	0.4% (inactive)	1.15% (inactive)	4% (inactive)	-8.2% (inactive)	6.71% (inactive)	1.02 (inactive)	1.24	1.26
C[C@H](N)[C@H](O)c1cccc(O)c1	-3.4% (inactive)	-13.4% (inactive)	12.1% (inactive)	-3.4% (inactive)	-3.1% (inactive)	37.4% (inactive)	1.5% (inactive)	13.9% (inactive)	1.4 (inactive)	0.79	1.1
CN(C)[C@@H]1C(=O)C(C(N)=O)=C(O)[C@@]2(O)C(=O)C3=C(O)c4c(O)ccc(Cl)c4[C@@H](O)[C@H]3C[C@@H]12	0.9% (inactive)	-29.7% (inactive)	17.3% (inactive)	10.2% (inactive)	57% (active)	107% (active)	94.7% (active)	0.718% (inactive)	0.96 (inactive) and 1.05 (inactive)	1.09 and 1.32	1.05 and 1.38
Cc1c(C(N)=O)cc([N+](=O)[O-])cc1[N+](=O)[O-]	-3.2% (inactive)	13.7% (inactive)	-5.4% (inactive)	2.8% (inactive)	-20% (inactive)	34% (inactive)	19.3% (inactive)	-17.5% (inactive)	0.99 (inactive)	0.91	0.9
O=C1c2cccc(O)c2C(=O)c2c(O)cccc21	-2.2% (inactive)	21.4% (inactive)	6% (inactive)	0% (inactive)	21.9% (inactive)	52.4% (active)	9.7% (inactive)	-6.73% (inactive)	1.24 (inactive)	1.22	1.51
CO[C@]12C[C@@H](COC(=O)c3cncc(Br)c3)CN(C)[C@@H]1Cc1cn(C)c3cccc2c13	8.2% (inactive)	8.4% (inactive)	0.8% (inactive)	7.1% (inactive)	43.7% (inactive)	76.9% (active)	23.6% (inactive)	6.31% (inactive)	1.03 (inactive)	0.95	0.99
CCCCc1nc(Cl)c(CO)n1Cc1ccc(-c2ccccc2-c2nn[nH]n2)cc1	0.1% (inactive)	-41.3% (inactive)	11.8% (inactive)	1.1% (inactive)	-10.5% (inactive)	28.5% (inactive)	-22.4% (inactive)	-22.5% (inactive)	1.09 (inactive)	1.34	1.46
C[N+](C)(C)CCCCCC[N+](C)(C)C	0.75% (inactive)	10.7% (inactive)	-10.2% (inactive)	-1.6% (inactive)	13.3% (inactive)	-4.3% (inactive)	5.4% (inactive)	12.6% (inactive)	0.92 (inactive)	1.09	1
C#CCN(C)Cc1ccccc1	4.5% (inactive)	23.6% (inactive)	3.1% (inactive)	2.3% (inactive)	2.23% (inactive)	-22.7% (inactive)	2.6% (inactive)	0.126% (inactive)	1.02 (inactive)	1.04	1.05
CCO/C([O-])=N/c1c[n+](N2CCOCC2)no1	0.9% (inactive)	22.3% (inactive)	2.4% (inactive)	-0.5% (inactive)	8.63% (inactive)	43.4% (inactive)	-1.5% (inactive)	16.2% (inactive)	0.9 (inactive)	1.04	0.94
C=CCSCC1Nc2cc(Cl)c(S(N)(=O)=O)cc2S(=O)(=O)N1 (centres undefined)	-0.2% (inactive)	-11% (inactive)	-0.7% (inactive)	0.1% (inactive)	3.27% (inactive)	-6.2% (inactive)	1.8% (inactive)	5.8% (inactive)	1.09 (inactive)	1.09	1.19
Nc1nc2c(c(=O)[nH]1)N(C=O)C(CNc1ccc(C(=O)N[C@@H](CCC(=O)O)C(=O)O)cc1)CN2 (some centres undefined)	3.9% (inactive)	19.3% (inactive)	1.3% (inactive)	0.8% (inactive)	-11.6% (inactive)	24.4% (inactive)	-9.9% (inactive)	-1.29% (inactive)	1.45 (inactive)	0.95	1.38
O=C(O)CCC(=O)Nc1ccc(S(=O)(=O)Nc2nccs2)cc1	-2.6% (inactive)	-3.7% (inactive)	21% (inactive)	-5.7% (inactive)	2% (inactive)	40.3% (inactive)	9.45% (inactive)	-5.92% (inactive)	1.01 (inactive)	1.11	1.13
CC(=O)Oc1cccc2c1C(=O)c1c(OC(C)=O)cc(C(=O)O)cc1C2=O	1.8% (inactive)	106% (active)	6.3% (active)	-2% (inactive)	100% (active)	59.1% (active)	64.3% (active)	-1.78% (inactive)	0.93 (inactive)	1.07	0.99

— PubChem BioAssay
